The results in this text go back to PubChem BioAssay (NCI).

Several values for one entry are separate records, joined by “and”; a condition that tells them apart may be missing. Equal values may be shown once. The panel holds about 83,000 compounds, 20% with a hit somewhere; the sample as a whole holds those more often.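 How to read the values: 0–100, growth inhibition (40 = 60% inhibited); 0, no net growth; -100 to 0, cell death (-40 = 40% of starting cells died; -100 = all dead).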 A number with no mark means an inactive call. Activity calls are given as the source filed them. Rule for the calls: active = growth percent below 10; inactive = the rest.

In the assay the test system is HS 578T breast. The assay can be described thus: NCI-60 one-dose screen, 48 h (100 = growth as untreated, 0 = no growth, -100 = all killed). The settings on record: 10 µM unless noted.
`CC1(C)C=Cc2c(ccc3c2[N+]([O-])=C2C3=C[C@@]34NC(=O)[C@]5(CCCN5C3=O)C[C@@H]4C2(C)C)O1`: the growth was 90.8%. Take `O=C(O)C1C(C(=O)O)C2(Cl)C(Cl)=C(Cl)C1(Cl)C2(Cl)Cl` (centres undefined): the growth is 116%.

With `CNC(=O)O/N=C(\SC)C(=O)N(C)C`, the growth is 96.4%.

For the compound `C[C@]12CCc3sc(Nc4ccc(F)cc4F)nc3C1=CC[C@@H]1[C@@H]2CC[C@]2(C)C(=O)CC[C@@H]12`, the growth is 55.3%.

Consider `N#CC(C#N)=C(C#N)C#N`, for which the growth is 103%. On to `N#CCC(=O)c1ccccc1`, for which the growth is 107%. Under `O=C(O)c1ccc(=O)[nH]c1` stands 98.5% and 102%; under `CC[C@H](C)[C@H](NC(=O)CN(C)C)C(=O)N(C)[C@H](C[C@@H](OC(C)=O)c1nc(C(=O)NC23C4C5C2C2C3C4C52C(=O)OC)cs1)C(C)C` (some centres undefined), 19.8%. `CNC(=O)Oc1ccc(Cl)cc1SSc1cc(Cl)ccc1OC(=O)NC`: the growth is 85.6%. For the compound `CC(=O)OC1CC2(O)C(CCC3(C)C(c4ccc(=O)oc4)CCC32O)C2(C)CCC(OC3OC(CO)C(O)C(O)C3O)C=C12` (centres undefined), the growth was -11.3% (active). Take `Oc1ccc(O)c(Cl)c1`: the growth is 93.5% and 97.7%. Under `CC(=O)Nc1nc2c(s1)C1=CC[C@H]3[C@@H]4CC[C@H](OC(C)=O)[C@@]4(C)CC[C@@H]3[C@@]1(C)CC2` stands 39%. For `O=C(O)C(F)F`, the growth is 96.2%. To `CC[C@H](C)[C@H](NC(=O)C12CC(NC)(C1)C2)C(=O)N(C)[C@H](C[C@@H](OC(C)=O)c1nc(C(=O)N[C@@H](Cc2ccccc2)C[C@H](C)C(=O)OC)cs1)C(C)C` belongs 39.2%; to `NC(=O)Oc1cc(OC(N)=O)cc(N(CCCl)CCCl)c1`, 107%; to `CC[PH+](CC)CC.O=COC1OC([S-])C(OC=O)C(OC=O)C1OC=O.[Au+]` (centres undefined), 14.5%. Consider `CCOC(=O)c1ccccc1C(=O)OCC`, for which the growth was 95.5%. In the case of `C[C@@H]1C/C=C\C(=O)O[C@H](/C=C/C#C/C=C/C(C)(C)[C@@H](O)c2cccc(O)c2Br)[C@@H](C)/C=C/[C@H](C)C[C@H](OC(N)=O)C1`, the growth was 54.8%. Turning to `Cc1c(C)c(N)c(C)c(C)c1N`, the growth was 114%. To `Nc1ccc(P(=O)(O)O)cc1` belongs 110%; to `OCCN=Cc1c[nH]c2ccccc12`, 97.5%; to `S=P(SP(=S)(c1ccccc1)c1ccccc1)(c1ccccc1)c1ccccc1`, 93.8%. For the compound `CN1CCc2cc3c(cc2C1O)OCO3` (centres undefined), the growth was 55.3% and 103%.

Take `Cc1cc(NC(=O)NCCCOc2ccc(N3C(N)=NC(N)=NC3(C)C)cc2Cl)ccc1S(=O)(=O)F`: the growth was 60.3%.
